These results are taken from PubChem BioAssay.

The subject of test [1] is TRPC4 beta (transient receptor potential cation channel C4), mouse. Briefly: activators of mouse TRPC4 channel, confirmation, cell-based, Fluo4 calcium, HEK293 TRPC4beta/mu-opioid, duplicates, 10 µM (AID 2426;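 active means fluorescence ratio normalized to control raised more than 50% in primary screen plus both repeat runs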). As to conditions: Fluo4 calcium fluorescence, at 10 µM; stronger effect = higher value.
Test [2] deals with transient receptor potential cation channel C4 beta (TRPC4), mouse. Briefly: activators of mouse TRPC4 channel, confirmation, cell-based, second round, Fluo4, HEK293 TRPC4beta/mu-opioid, 1 µM (AID 2461;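 active means primary screen active and over 50% activation in each of two duplicate runs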). As to conditions: Fluo4 calcium fluorescence, at 1 µM; stronger effect = higher value.
For test [3], the system named is TRPC4 (transient receptor potential cation channel C4 beta), mouse. Briefly: positive allosteric modulators of mouse TRPC4, confirmation, cell-based, second round, Fluo-4, HEK293 TRPC4beta/mu-opioid, 1 µM (AID 2554;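 active means primary screen hit whose fluorescence ratio, in both repeats, exceeds the weak agonist control mean by 3 SD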). The conditions noted are these: DAMGO EC20, Fluo-4 calcium flux, at 1 µM; stronger effect = higher value. On the technique in general: A change in cytosolic calcium serves as a functional read-out for many receptors and channels.

Test [4] concerns TRPC4 beta (transient receptor potential cation channel C4), mouse. Briefly: positive allosteric modulators of mouse TRPC4, confirmation, cell-based, Fluo-4, HEK293 TRPC4beta/mu-opioid (AID 2555;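 active means primary screen hit whose calcium fluorescence ratio, in both repeats, exceeds the weak agonist control mean by 3 SD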). As to conditions: DAMGO EC20, Fluo-4 calcium flux, at 10 µM; stronger effect = higher value.
Test [5] deals with Short transient receptor potential channel 4 (Mus musculus) (UniProt Q9QUQ5). Description: inhibitors of mouse TRPC4 channel, confirmation, cell-based, Fluo4, HEK293 TRPC4beta/mu-opioid (AID 2636;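 active means calcium signal cut by more than 3 SD below the full-agonist control yet still positive, in both repeats and the earlier primary screen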). The conditions noted are these: DAMGO, Fluo4 calcium flux, at 10 µM; stronger effect = higher value.
Short transient receptor potential channel 4 (Mus musculus), sequence (Q9QUQ5 whole entry, looked up): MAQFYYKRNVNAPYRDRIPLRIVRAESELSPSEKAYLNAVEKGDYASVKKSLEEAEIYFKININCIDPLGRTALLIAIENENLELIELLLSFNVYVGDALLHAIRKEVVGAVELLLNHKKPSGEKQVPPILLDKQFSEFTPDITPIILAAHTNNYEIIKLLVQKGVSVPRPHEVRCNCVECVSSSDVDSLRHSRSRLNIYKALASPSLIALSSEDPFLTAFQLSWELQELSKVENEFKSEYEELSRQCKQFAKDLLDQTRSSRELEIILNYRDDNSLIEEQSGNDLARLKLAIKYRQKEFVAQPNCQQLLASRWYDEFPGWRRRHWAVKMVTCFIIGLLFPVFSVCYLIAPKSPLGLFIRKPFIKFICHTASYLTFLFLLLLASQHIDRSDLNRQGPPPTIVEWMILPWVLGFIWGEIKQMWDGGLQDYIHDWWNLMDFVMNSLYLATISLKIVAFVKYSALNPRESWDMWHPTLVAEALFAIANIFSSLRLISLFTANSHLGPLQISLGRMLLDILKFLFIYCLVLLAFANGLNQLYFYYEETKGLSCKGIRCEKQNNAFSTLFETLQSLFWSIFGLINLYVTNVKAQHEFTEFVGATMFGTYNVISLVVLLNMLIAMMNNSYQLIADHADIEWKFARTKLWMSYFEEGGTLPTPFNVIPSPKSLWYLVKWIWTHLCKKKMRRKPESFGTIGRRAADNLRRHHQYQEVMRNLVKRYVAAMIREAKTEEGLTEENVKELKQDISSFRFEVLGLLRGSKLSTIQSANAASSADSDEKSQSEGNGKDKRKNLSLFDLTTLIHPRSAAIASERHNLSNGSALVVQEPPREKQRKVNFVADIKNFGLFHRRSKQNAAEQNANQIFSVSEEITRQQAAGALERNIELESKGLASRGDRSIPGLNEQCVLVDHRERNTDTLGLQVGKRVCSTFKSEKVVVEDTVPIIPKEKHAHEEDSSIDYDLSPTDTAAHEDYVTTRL
Test [6] shares this target. Briefly: inhibitors of mouse TRPC4 channel, confirmation, cell-based, second round, Fluo4, HEK293 TRPC4beta/mu-opioid, 1 µM (AID 2637;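 active means calcium signal ratio cut to more than 3 SD under the fully stimulated control mean yet still positive, in both repeats and the primary screen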;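 on inhibition: percent of integrated ratio relative to wells lacking test compound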). As to conditions: Fluo4 calcium flux, DAMGO, at 1 µM; stronger effect = higher value.
For test [7] the target is unchanged. Description: mouse TRPC4 channel activators, dose response, cell-based, HEK293 TRPC4/mu-opioid, Fluo-4 calcium (AID 434937;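 active means primary screen activator hit with a dose response curve and TRPC4 channel activation at any tested dose; inactive means no activation, no dose response, or not a primary hit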).
For test [8] the target is unchanged. Briefly: TRPC4 positive allosteric modulators, dose response, cell-based, HEK293 TRPC4/mu-opioid, Fluo-4 calcium, EC20 DAMGO (AID 434941;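 active means earlier screen potentiator hit that boosts the TRPC4 ion channel at some dose, with a dose response; inactive means no potentiation, no dose response, or not a prior hit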;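 further: calcium entry triggered by an EC20 dose of DAMGO at the co-expressed mu-opioid receptor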).
Test [9] has as its target Short transient receptor potential channel 6 (Mus musculus) (UniProt Q61143). Description: inhibition of mouse TRPC6 channel, confirmation, selectivity assay for TRPC4 inhibitor project, cell-based, HEK293, membrane potential dye, duplicate (AID 434948;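 active means active in primary screen and both duplicates, each dropping signal beyond three positive-control SD with fluorescence still positive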). The conditions noted are these: HEK293 TRPC6, membrane potential dye fluorescence, at 10 µM, stimulated with maximal-effect acetylcholine; stronger effect = higher value.

Test [10] shares this target. Briefly: activation of mouse TRPC6 channel, confirmation, selectivity assay for TRPC4 activator project, cell-based, HEK293, membrane potential dye, duplicate (AID 434950;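 active means membrane potential signal rise above negative control mean plus 3 SD in both duplicates, also active in the earlier TRPC4 screen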). As to conditions: HEK293 TRPC6, membrane potential fluorescence, at 10 µM; stronger effect = higher value.
Test [11] has the same target. Briefly: TRPC6 potentiation by TRPC4 potentiator hits, confirmation, selectivity assay for TRPC4 potentiator project, HEK293 cells, membrane potential dye, duplicate (AID 434952). As to conditions: HEK293 TRPC6, membrane potential dye fluorescence, at 10 µM, maximal acetylcholine added after compound; stronger effect = higher value.
In test [12] the target is Short transient receptor potential channel 4 (Mus musculus) (UniProt Q9QUQ5). Briefly: calcium flux activators in TRPC4/5HT1a cells, counter-screen for TRPC4 activator project, cell-based, second counter screen, HEK293 TRPC4/5HT1a, Fluo-4 (AID 434977;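 active means calcium signal rise above buffer-control mean plus 5 SD in both duplicates, and also a hit in the primary screen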). The conditions noted are these: Fluo-4 calcium flux, at 10 µM; stronger effect = higher value.
A short description of test [13]: calcium flux inhibitors in TRPC4/5HT1a cells, confirmation, counter-screen for TRPC4 inhibitor project, cell-based, second counter screen, HEK293 TRPC4/5HT1a, Fluo-4 (AID 434978;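 active means primary screen active whose calcium signal fell more than 3 SD beyond the full-serotonin control mean in both duplicate plates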;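 on outcome: serotonin given first at submaximal then at maximal dose after compound preincubation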). As to conditions: Fluo-4 calcium flux, at 10 µM, serotonin added to trigger calcium flux; stronger effect = higher value.
Test [14] deals with TRPC4 (mouse), co-expressed with 5HT1a in HEK293. Briefly: calcium flux potentiators in TRPC4/5HT1a cells, confirmation, counter-screen for TRPC4 potentiator project, cell-based, second counter screen, HEK293 TRPC4/5HT1a, Fluo-4 (AID 434979;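 active means signal rise over 3 SD above mean of control wells given weak agonist, in both repeats and first screen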). The conditions noted are these: Fluo-4 calcium flux, at 10 µM, serotonin added at its EC20 dose; stronger effect = higher value.
Test [15] in a line: calcium flux activation in mu-opioid HEK293 cells, confirmation, counter-screen for TRPC4 activator project, cell-based, HEK293 mu-opioid receptor line (AID 449723;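 active means hit in primary screen, with calcium signal over 5 SD above buffer well mean in both duplicates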;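 further: counter screen cells carry the mu-opioid receptor alone and lack TRPC4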). As to conditions: Fluo-4 calcium fluorescence, at 10 µM; stronger effect = higher value.
Test [16] can be described thus: calcium flux enhancement in mu-opioid HEK293 cells, confirmation, counter-screen for TRPC4 allosteric potentiator project, cell-based, HEK293 mu-opioid receptor line (AID 449724;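 active means calcium signal rise more than 3 SD above the low-dose agonist control mean, in both duplicate plates and the primary screen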;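 further: HEK293 cells carrying mu-opioid receptor only with no TRPC4 channel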). As to conditions: Fluo-4 calcium flux, at 10 µM, compound added before EC20 DAMGO stimulus; stronger effect = higher value.

Each structure is given as a SMILES string. For some of these results: Entries with a potency or affinity are not part of this list. The source made the active and inactive calls.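 How the source made its calls, unless noted: active means compound raising the membrane signal above positive-control mean plus 3 SD in both repeats, and a primary screen hit; inactive means the rest.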

Short transient receptor potential channel 6 (Mus musculus), sequence (Q61143 whole entry, looked up): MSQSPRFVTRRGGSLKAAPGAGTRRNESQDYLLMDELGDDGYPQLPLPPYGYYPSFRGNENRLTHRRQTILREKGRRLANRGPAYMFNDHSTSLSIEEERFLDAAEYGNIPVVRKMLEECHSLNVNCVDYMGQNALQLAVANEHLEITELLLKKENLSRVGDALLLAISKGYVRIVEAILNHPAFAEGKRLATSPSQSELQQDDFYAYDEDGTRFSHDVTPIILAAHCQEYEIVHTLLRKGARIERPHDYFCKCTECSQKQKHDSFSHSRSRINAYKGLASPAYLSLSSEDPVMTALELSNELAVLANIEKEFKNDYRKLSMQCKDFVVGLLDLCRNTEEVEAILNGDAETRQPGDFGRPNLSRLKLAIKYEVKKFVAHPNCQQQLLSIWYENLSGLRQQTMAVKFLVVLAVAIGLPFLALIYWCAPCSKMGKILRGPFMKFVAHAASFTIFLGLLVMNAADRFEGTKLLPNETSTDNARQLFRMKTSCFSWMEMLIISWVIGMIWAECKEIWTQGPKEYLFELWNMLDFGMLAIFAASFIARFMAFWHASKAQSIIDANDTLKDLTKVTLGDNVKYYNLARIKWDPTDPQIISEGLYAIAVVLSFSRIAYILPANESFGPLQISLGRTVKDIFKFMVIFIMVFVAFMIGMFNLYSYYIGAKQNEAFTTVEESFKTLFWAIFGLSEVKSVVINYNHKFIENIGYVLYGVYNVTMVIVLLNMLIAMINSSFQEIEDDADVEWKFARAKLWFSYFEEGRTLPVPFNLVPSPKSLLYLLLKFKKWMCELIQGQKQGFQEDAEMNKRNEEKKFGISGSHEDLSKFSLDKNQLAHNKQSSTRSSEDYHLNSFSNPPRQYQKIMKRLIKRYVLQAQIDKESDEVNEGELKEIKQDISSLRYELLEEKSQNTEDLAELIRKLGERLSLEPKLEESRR

In general, inhibition refers to the change of the read-out against control, counted positive when it falls. As to `Clc1ccc(COc2ccccc2CNCc2cccnc2)cc1`, the outcome in [1], in [2], in test [3], in test [4], in [6] and in [7] was inactive. Further, the result in [8], in test [9], in test [10], in test [11], in test [12] and in test [14] was inactive. Besides, the outcome in [15] and in test [16] was inactive. The values for the inhibition in test [5] and in [13] were 94% (active) and 27.8% (active), respectively.
Consider `COC(=O)c1c(NC(=O)CSc2ncn[nH]2)sc(C)c1C`, for which the outcome in test [1], in [2], in [3], in test [4], in test [6] and in test [7] was inactive. The outcome in test [8], in [9], in [10], in test [11], in [12] and in test [13] was inactive. Also, the result in test [14], in test [15] and in test [16] was inactive. Also, the inhibition in test [5] is 67% (active).
`Cc1cc(C)c2c(=O)n(CC(=O)NCCCN3CCN(c4ccccc4F)CC3)sc2n1`: the result in [1], in [2], in test [3], in test [4], in test [7] and in test [8] was inactive. Moreover, the result in [9], in [10], in test [11], in [12], in test [13] and in [14] was inactive. For the same compound, the outcome in [15] and in [16] was inactive. In addition, the results for the inhibition in [5] and in [6] were 90% (active) and 55% (active), respectively.
For the compound `CC(C)C1=Nc2cccc3cccc(c23)N1`, the outcome in [1], in test [2], in test [3], in test [4], in test [7] and in [8] was inactive. Also, the call in test [9], in test [10], in test [11], in test [12], in test [14] and in [15] was inactive. Also, in test [16], the outcome was inactive. The inhibition in test [5] was 95% (active); in test [6], 49% (active); in test [13], 17.1% (active).
On to `Cc1ccc(C)c2[nH]c(=O)c(CN(CC3CCCO3)C(=S)NCc3ccco3)cc12` (stereo unspecified), for which the outcome in test [1], in test [2], in [3], in test [4], in test [6] and in test [7] was inactive. For the same compound, the result in test [8], in test [9], in [10], in [11], in [12] and in [14] was inactive. Further, the result in test [15] and in test [16] was inactive. For the same compound, the figures for the inhibition in [5] and in [13] were 79% (active) and 37.5% (active), respectively.
Turning to `CCOc1ccc(CN2CCN(C(=O)c3ccccc3)CC2)cc1`, the result in [1], in test [2], in test [3], in test [4], in test [6] and in test [7] was inactive. For the same compound, the outcome in test [8], in test [9], in [10], in test [11], in test [12] and in test [14] was inactive. Moreover, the outcome in test [15] and in [16] was inactive. In addition, the inhibition is 79% (active) in test [5] and 44.7% (active) in test [13].
Turning to `Cc1cccc(-n2nc(C)c3c(C(=O)O)cc(-c4cccs4)nc32)c1`, the result in [1], in [2], in test [3], in test [4], in test [6] and in test [7] was inactive. The outcome in test [8], in test [9], in test [10], in test [11], in test [12] and in test [14] was inactive. Moreover, the outcome in [15] and in test [16] was inactive. For the same compound, the inhibition was 89% (active) in test [5] and 28.2% (active) in test [13].
For the compound `CCn1nc(C)c(CN2CCCC(CO)(Cc3cccc(Cl)c3)C2)c1C` (stereo unspecified), the outcome in test [1], in test [2], in test [3], in test [4], in test [7] and in test [8] was inactive. For the same compound, the outcome in test [9], in test [10], in [11], in [12], in test [13] and in test [14] was inactive. In addition, the result in test [15] and in [16] was inactive. Moreover, the figures for the inhibition in [5] and in test [6] were 90% (active) and 49% (active), respectively.
`COc1ccc2c(c1)C=C(CN1CCC(CO)(CCc3ccccc3)CC1)CO2`: the outcome in test [1], in test [2], in test [3], in test [4], in test [6] and in test [7] was inactive. Besides, the outcome in test [8], in test [9], in [10], in [11], in [12] and in [14] was inactive. The result in test [15] and in test [16] was inactive. Moreover, the inhibition is 102% (active) in test [5] and 35.7% (active) in [13].
For the compound `Fc1ccccc1Sc1ccccc1CNC1=NCCN1`, the outcome in test [1], in test [2], in test [3], in test [4], in test [7] and in test [8] was inactive. The compound was classed as inactive in test [9], in test [10], in test [11], in [12], in [14] and in test [15]. Further, the outcome in test [16] was inactive. Moreover, the figures for the inhibition in [5], in test [6] and in test [13] were 93% (active), 68% (active) and 16.1% (active), respectively.
Take `Cc1c(N(C)S(=O)(=O)c2cc(C(=O)NCC3CCCO3)ccc2Cl)c(=O)n(-c2ccccc2)n1C` (stereo unspecified): the result in test [1], in [2], in test [3], in test [4], in test [7] and in [8] was inactive. Besides, the compound was classed as inactive in test [9], in test [10], in test [11], in test [12], in test [13] and in [14]. Besides, the result in test [15] and in test [16] was inactive. Moreover, the inhibition is 84% (active) in [5] and 45% (active) in test [6].
On to `COc1ccc(C)cc1N(C(=O)c1snc(C(N)=O)c1N)C(C(=O)NC1CCCCC1)c1ccc(C)o1` (stereo unspecified), for which the result in [1], in [2], in test [3], in test [4], in test [7] and in test [8] was inactive. The outcome in test [9], in [10], in [11], in test [12], in test [14] and in test [15] was inactive. Moreover, the result in [16] was inactive. In addition, the inhibition in test [5] is 92% (active); in test [6] it was 72% (active); in test [13], 19.6% (active).
Turning to `COc1ccc(O)c(C(=O)c2cnc3c(c2)c(=O)[nH]c(=O)n3C)c1`, the outcome in [1], in test [2], in [3], in [4], in test [7] and in [8] was inactive. For the same compound, the outcome in test [9], in test [10], in test [11], in test [12], in test [14] and in test [15] was inactive. The outcome in test [16] was inactive. The values for the inhibition in test [5], in test [6] and in test [13] were 92% (active), 63% (active) and 20% (active), respectively.
With `CCOC(=O)C1(CCc2ccccc2)CCN(Cc2ccccn2)CC1`, the result in [1], in test [2], in test [3], in test [4], in test [6] and in test [7] was inactive. In addition, the result in test [8], in [9], in test [10], in test [11], in [12] and in [13] was inactive. Further, the outcome in [14], in test [15] and in test [16] was inactive. In test [5], the inhibition was 88% (active).
As to `OCC1(Cc2ccc(Cl)cc2)CCN(Cc2ccccc2F)CC1`, the result in test [1], in test [2], in test [3], in test [4], in [7] and in test [8] was inactive. Further, the outcome in test [9], in test [10], in test [11], in [12], in test [14] and in test [15] was inactive. Also, the outcome in test [16] was inactive. Moreover, the inhibition in test [5] was 89% (active); in [6] it was 38% (active); in test [13], 27.9% (active).
Turning to `CCCCCC[N+](C)(C)CC/C=C1/c2ccccc2Sc2ccc(Cl)cc21`, the outcome in test [1], in [2], in test [3], in test [4], in test [7] and in [8] was inactive. The outcome in test [10], in test [11], in [12], in test [14], in test [15] and in [16] was inactive. Besides, the inhibition in test [5] was 83% (active); in test [6] it was 61% (active); in test [9], 42.5% (active); in test [13] it was 31.8% (active).
